EWS-Fli_block: EWS/Fli-driven NR0B1 reporter inhibitors, primary screen, A673 cells, NR0B1 luciferase, luminescence, MLPCN library; viability-normalised; inhibition, % at 12.6 µM; 350,000 compounds, 0.67% hits; AID 651661, 2012;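 active = mean inhibition of at least 50% after viability correction, with every replicate also passing that limit; inconclusive = mean reaches 50% but only one of two replicates passes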;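 also: firefly luciferase signal divided by Alamar Blue viability fluorescence both relative to DMSO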
PAX8_inh_HTS: inhibitors of PAX8-driven TPO luciferase reporter, primary screen, RMG-I cells, single concentration; AID 652154, 2013; SteadyGlo, 24 h; 360,000 compounds, 1.2% hits; inhibition, % at 12.6 µM;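 active = mean replicate inhibition at least 60% with every replicate also reaching 60%; inconclusive = only one of the two criteria is met; inactive = mean below 60% and not all replicates reaching 60%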;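 also: luciferase light reporting Pax8 driven TPO promoter activity; plate controls were median of neutral control wells for no effect and mitoxantrone controls for full effect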
KKLEB_cytotox: cytotoxicity in KKLEB CF airway cells, primary screen, cytotoxicity control for CF NF-kB inhibitor project, cell-based, uHTS, fluorescence assay plates; KKLEB CF airway cells viability, ATPlite luminescence, overnight; hits give low values; cells stimulated with P. aeruginosa culture filtrate; activity change (cytotoxicity), % at 5 µM; 360,000 compounds, 0.36% hits;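 active = corrected activity change at or below -50% at 5 µM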
CF_NFkB_inh: inhibitors of PAF-induced NF-kB signaling, primary screen, cell-based, GFP fluorescence, uHTS. KKLEB NF-kB-GFP reporter, GFP fluorescence overnight. inhibition, % at 5 µM. 360,000 compounds, 0.86% hits. AID 588850, 2011;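 active = at least 50% inhibition at 5 µM, scaled per plate between neutral and stimulator controls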;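 also: PAF is a Pseudomonas aeruginosa culture filtrate used as stimulus; plate controls were PAF-stimulated DMSO wells for no effect and unstimulated DMSO wells for full effect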
HIF-2a_block: HIF-2a reporter inhibitors, primary screen, luminescence, 786-0 RCC cells. 786-0 RCC cells HIF-2a reporter, luciferase luminescence, overnight. inhibition, % at 18.8 µM. 360,000 compounds, 0.72% hits;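 active = inhibition of the luminescence signal of 40% or more relative to plate controls, in a single-dose primary screen at 18.75 µM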
DNA_binding: DNA binders by acridine orange displacement, dose response, counter-screen for EWS/Fli inhibitor project, biochemical, fluorescence polarization, cherry-pick; shares compounds with EWS-Fli_block; salmon sperm DNA acridine orange fluorescence polarization; AC35, µM (doses to about 68 µM), without a hit: top-dose activity change, negative = DNA binding; 640 compounds, 2% hits;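 active = fitted curve reaches a 35% signal fall AC35 below twice the sample's top valid tested dose, actives reach about 48 µM in these data; inactive = the rest, including activity in the rising direction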;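 also: lower polarization ratio signals compound binding to DNA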
* marks the source's active call; other numbers are inactive results; ? = inconclusive; . = no result given. Shown are actives, neighbours in structure and some others; about 2.1% of the full set was active somewhere.

SMILES EWS-Fli_block PAX8_inh_HTS KKLEB_cytotox CF_NFkB_inh HIF-2a_block others
Cc1cc(OCC(=O)NC(C)C)ccc1Cl -15.4 16.9 20.6 -18.2 -56.1
Cc1noc(C)c1NC(=O)Nc1ccc2c(c1)CC(=O)N([C@H](C)CO)C[C@@H](C)[C@@H](CN(C)Cc1ccc(Cl)c(Cl)c1)O2 61.2* 8.3 . . . DNA_binding=-0.1%
O=C(Nc1ccccc1F)N[C@@H]1CC[C@@H](CCNC(=O)C2CCCC2)O[C@H]1CO -3.2 2.7 . . .
O=c1c(Cl)c(Cl)cnn1Cc1ccccc1Cl 37.6 ? . . .
O=C(O)c1ccccc1C(=O)Nc1cccc([N+](=O)[O-])c1 -12.9 -23.7 -0.4 -0.1 13.8
Cc1cc(C(=O)Nc2cccc3c2O[C@@H](CN(C)Cc2ccc(Cl)c(Cl)c2)[C@@H](C)CN([C@@H](C)CO)C3=O)n(C)n1 4.5 -13.7 . . .

High-throughput results deposited in PubChem by several laboratories.
